Results filed as inconclusive are left out. Activity calls are given as the source filed them. Rule for the calls: active = hit-call score of the fitted dose curve at least 0.9, where 1 is the maximum; inconclusive = response in the unintended direction; inactive = score below 0.9.
Target: guinea pig Opioid, Kappa 1 Receptor (OpiateK), OPRK1 (gene 100135587) (UniProt P41144)
Assay: NVS_GPCR_gOpiateK: NovaScreen (NVS) G Protein-Coupled Receptor Assay for guinea pig Opioid, Kappa 1 Receptor (OpiateK) (AID 2283252);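 note: radioligand displacement from kappa opioid receptor in guinea pig cerebellar membranes; active means reduced radioligand binding relative to DMSO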
How it was run: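 Guinea pig cerebellar membranes, radioligand displacement with filter-based scintillation counting, 2 h after dosing. Primary screen single concentration 25 uM in duplicate; actives retested in concentration series; loss of binding fitted versus DMSO.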

guinea pig Opioid, Kappa 1 Receptor (OpiateK), OPRK1 (gene 100135587), sequence (P41144 whole entry, looked up): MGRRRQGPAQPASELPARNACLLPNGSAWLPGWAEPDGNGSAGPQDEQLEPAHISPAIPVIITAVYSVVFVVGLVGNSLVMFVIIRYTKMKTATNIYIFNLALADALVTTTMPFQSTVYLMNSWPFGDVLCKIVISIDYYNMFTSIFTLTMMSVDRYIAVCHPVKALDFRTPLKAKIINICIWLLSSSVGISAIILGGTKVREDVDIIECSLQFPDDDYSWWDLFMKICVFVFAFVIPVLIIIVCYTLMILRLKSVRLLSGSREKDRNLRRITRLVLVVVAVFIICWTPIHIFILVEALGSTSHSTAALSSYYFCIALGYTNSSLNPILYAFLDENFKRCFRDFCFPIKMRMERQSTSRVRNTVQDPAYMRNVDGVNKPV

Row | Compound | AC50 | outcome
1 | CNCc1cc(F)ccc1Oc1ccc(Cl)c(Cl)c1 | 12.7 µM (active) | 
2 | CN1CCN(Cc2cc(-c3ccc4[nH]c(=O)oc4c3)co2)[C@@H](c2ccc(F)cc2)C1 |  | inactive
3 | COCCOC[C@H](CC1(C(=O)NC2CCC(C(=O)O)CC2)CCCC1)C(=O)Oc1ccc2c(c1)CCC2 (stereo partly specified) |  | inactive
4 | Cc1nc(-c2ccc3c(c2)CCN(CCC2CCC(NC(=O)/C=C/c4ccc(F)cc4)CC2)CC3)no1 (stereo unspecified) | 0.262 µM (active) | 
5 | COc1cc(S(=O)(=O)O)c(C)cc1N=Nc1c(O)ccc2cc(S(=O)(=O)O)ccc12 |  | inactive
6 | CCc1c(C(=O)NN2CCCCC2)nn(-c2ccc(Cl)cc2Cl)c1-c1ccc(Br)cc1 | 9.97 µM (active) | 

Target: human Serotonin, 5-Hydroxytryptamine Receptor 6 (5HT6), HTR6 (gene 3362) (UniProt P50406)
Sequence (P50406 whole entry, looked up): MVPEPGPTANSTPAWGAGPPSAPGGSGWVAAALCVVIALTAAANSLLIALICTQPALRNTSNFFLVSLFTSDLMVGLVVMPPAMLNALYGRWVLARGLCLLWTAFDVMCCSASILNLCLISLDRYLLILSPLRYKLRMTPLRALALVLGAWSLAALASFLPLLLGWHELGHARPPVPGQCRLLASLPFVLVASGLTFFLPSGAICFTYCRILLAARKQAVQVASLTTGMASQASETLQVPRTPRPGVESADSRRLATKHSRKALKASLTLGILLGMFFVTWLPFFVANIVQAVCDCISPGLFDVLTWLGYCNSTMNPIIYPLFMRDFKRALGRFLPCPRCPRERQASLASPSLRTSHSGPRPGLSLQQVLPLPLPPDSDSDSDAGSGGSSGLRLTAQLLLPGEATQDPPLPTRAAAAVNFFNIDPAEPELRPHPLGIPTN
Assay: NVS_GPCR_h5HT6: NovaScreen (NVS) G Protein-Coupled Receptor Assay for human Serotonin, 5-Hydroxytryptamine Receptor 6 (5HT6) (AID 2283253)
How it was run: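 Radioligand binding to 5HT6 in HEK293-derived membranes, cell-free, 1 h after dosing; bound ligand measured by filter-based scintillation counting. Primary screen in duplicate at 25 uM; actives retested in concentration series.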

Row | Compound | AC50 | outcome
7 | NC(=O)Cn1c(=O)cc(CCN2CCN(c3nccc4sccc34)CC2)c2ccc(F)cc21 | 0.214 µM (active) | 
8 | CCCCC(CC)COC(=O)CC(C(=O)OCC(CC)CCCC)S(=O)(=O)O (stereo unspecified) | 36.6 µM (active) | 
9 | Oc1ccc2c(c1)OC[C@@H](N1CCC(O)(c3ccc(F)cc3)CC1)[C@H]2O |  | inactive
10 | Nc1ccc(S(=O)(=O)c2ccc(N)cc2)cc1 | 1.2 µM (active) | 
11 | NCCO |  | inactive
12 | CN1CCN(Cc2cc(-c3ccc4[nH]c(=O)oc4c3)co2)[C@@H](c2ccc(F)cc2)C1 | 2.5 µM (active) | 
13 | NS(=O)(=O)c1cc2c(cc1Cl)NCNS2(=O)=O |  | inactive

Target: human Adenosine A1 Receptor (AdoRA1), ADORA1 (gene 134) (UniProt P30542)
Sequence (P30542 whole entry, looked up): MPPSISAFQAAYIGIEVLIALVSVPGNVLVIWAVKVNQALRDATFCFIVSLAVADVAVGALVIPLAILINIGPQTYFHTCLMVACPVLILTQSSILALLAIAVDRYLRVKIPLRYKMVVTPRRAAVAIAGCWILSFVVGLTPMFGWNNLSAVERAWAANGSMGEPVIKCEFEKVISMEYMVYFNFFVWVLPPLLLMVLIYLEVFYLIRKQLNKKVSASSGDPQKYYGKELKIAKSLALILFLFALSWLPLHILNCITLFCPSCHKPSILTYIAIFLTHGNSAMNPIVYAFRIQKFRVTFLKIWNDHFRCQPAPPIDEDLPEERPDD
Assay: NVS_GPCR_hAdoRA1: NovaScreen (NVS) G Protein-Coupled Receptor Assay for human Adenosine A1 Receptor (AdoRA1) (AID 2283254)
How it was run: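 Radioligand competition binding on human cortical membranes, 1 h after compound addition; bound radioactivity read by filtration and scintillation counting. Loss of signal versus DMSO baseline scored as displacement; primary screen duplicate at 25 uM, actives retested in concentration series.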

Row | Compound | AC50 | outcome
14 | CCCCC(CC)COC(=O)CC(C(=O)OCC(CC)CCCC)S(=O)(=O)O (stereo unspecified) | 20.7 µM (active) | 
15 | Oc1ccc2c(c1)OC[C@@H](N1CCC(O)(c3ccc(F)cc3)CC1)[C@H]2O |  | inactive
16 | CCOC(=O)CCC(=O)OCC |  | inactive
17 | O=C(N[C@@H](Cc1ccccc1)[C@@H](O)C(=O)N1C[C@@H](O)[C@@H](O)C1)c1cc2cc(Cl)ccc2[nH]1 | 16 µM (active) | 
18 | Nc1ccc2c(c1)C(=O)c1ccccc1C2=O | 6.52 µM (active) | 
19 | O=c1c(O)c(-c2ccc(O)c(O)c2)oc2cc(O)cc(O)c12 |  | inactive
20 | C=CCOC(=O)c1ccccc1C(=O)OCC=C |  | inactive

Target: human Serotonin, 5-Hydroxytryptamine Receptor 7 (5HT7), HTR7 (gene 3363) (UniProt P34969)
Sequence (P34969 whole entry, looked up): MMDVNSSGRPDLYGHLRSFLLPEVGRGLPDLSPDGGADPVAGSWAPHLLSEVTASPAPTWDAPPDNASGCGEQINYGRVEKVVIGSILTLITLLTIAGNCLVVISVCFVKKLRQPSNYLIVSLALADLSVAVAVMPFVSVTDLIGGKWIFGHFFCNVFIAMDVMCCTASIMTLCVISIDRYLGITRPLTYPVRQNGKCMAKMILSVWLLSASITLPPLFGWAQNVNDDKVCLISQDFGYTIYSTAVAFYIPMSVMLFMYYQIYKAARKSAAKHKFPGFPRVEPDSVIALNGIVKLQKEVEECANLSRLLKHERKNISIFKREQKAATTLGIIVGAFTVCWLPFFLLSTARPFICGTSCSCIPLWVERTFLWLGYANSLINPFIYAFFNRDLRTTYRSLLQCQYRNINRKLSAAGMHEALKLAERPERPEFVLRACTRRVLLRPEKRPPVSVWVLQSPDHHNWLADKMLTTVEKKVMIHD
Assay: NVS_GPCR_h5HT7: NovaScreen (NVS) G Protein-Coupled Receptor Assay for human Serotonin, 5-Hydroxytryptamine Receptor 7 (5HT7) (AID 2283255);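 note: hits reduce specific radioligand binding relative to DMSO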
How it was run: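 Radioligand displacement on membranes from CHO cells expressing human 5HT7, 1 h incubation, filter-based scintillation counting. Primary screen used a single 25 uM concentration in duplicate; actives were followed up in concentration series.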

Row | Compound | AC50 | outcome
21 | CC(C)c1ccc(C(=O)N=C(N)N)cc1S(C)(=O)=O | 8.17 µM (active) | 
22 | NC(=O)Cn1c(=O)cc(CCN2CCN(c3nccc4sccc34)CC2)c2ccc(F)cc21 | 0.0155 µM (active) | 
23 | CCCCC(CC)COC(=O)CC(C(=O)OCC(CC)CCCC)S(=O)(=O)O (stereo unspecified) | 6.08 µM (active) | 
24 | CCOC(=O)CCC(=O)OCC |  | inactive
25 | CN1CCN(Cc2cc(-c3ccc4[nH]c(=O)oc4c3)co2)[C@@H](c2ccc(F)cc2)C1 | 15.6 µM (active) | 
26 | COc1cc(S(=O)(=O)O)c(C)cc1N=Nc1c(O)ccc2cc(S(=O)(=O)O)ccc12 | 14.8 µM (active) | 

Target: human Adenosine A2a Receptor (AdoRA2a), ADORA2A (gene 135) (UniProt P29274)
Sequence (P29274 whole entry, looked up): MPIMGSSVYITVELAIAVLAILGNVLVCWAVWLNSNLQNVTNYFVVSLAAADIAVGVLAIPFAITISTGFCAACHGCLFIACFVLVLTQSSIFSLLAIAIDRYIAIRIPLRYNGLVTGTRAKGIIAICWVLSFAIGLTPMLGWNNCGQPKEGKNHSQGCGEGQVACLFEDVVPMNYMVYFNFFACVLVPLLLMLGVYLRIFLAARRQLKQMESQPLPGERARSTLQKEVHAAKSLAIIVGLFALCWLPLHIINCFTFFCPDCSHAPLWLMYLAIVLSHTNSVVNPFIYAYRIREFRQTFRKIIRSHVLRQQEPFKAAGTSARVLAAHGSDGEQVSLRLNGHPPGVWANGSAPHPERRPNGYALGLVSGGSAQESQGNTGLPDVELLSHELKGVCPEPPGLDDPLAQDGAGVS
Assay: NVS_GPCR_hAdoRA2a: NovaScreen (NVS) G Protein-Coupled Receptor Assay for human Adenosine A2a Receptor (AdoRA2a) (AID 2283256)
How it was run: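 Radioligand displacement on HEK293-derived membrane protein, cell-free; filter-based scintillation counting 1.5 hours after dosing, loss of signal vs DMSO. Single-point duplicate screen at 25 uM, actives retested in concentration series.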

Row | Compound | AC50 | outcome
27 | Nc1ccccc1N | 0.975 µM (active) | 
28 | CCCCC(CC)COC(=O)CC(C(=O)OCC(CC)CCCC)S(=O)(=O)O (stereo unspecified) | 25 µM (active) | 
29 | CCOC(=O)CCC(=O)OCC |  | inactive
30 | CCOc1ccc2c(c1)C(C)=CC(C)(C)N2 |  | inactive
31 | O=c1c(O)c(-c2ccc(O)c(O)c2)oc2cc(O)cc(O)c12 | 11.8 µM (active) | 

Reference: PubChem BioAssay (EPA / NIEHS)
